Bioassay records from PubChem BioAssay.
This is one part of a sample in which hits are shown more often than they occur.
SARS PLP yeast: SARS-CoV PLP inhibition in yeast; S. cerevisiae expressing SARS-CoV PLpro, growth rescue; Potency, µM (top dose mostly 32.9 µM), actives largely listed as activators; actives 0.19% (n = 330,000); AID 485353; note: nearly all actives have a fitted effect of over 55% in size
Cycloheximide cs: affects cycloheximide protein synthesis inhibition readout, counter-screen. max response, %. AID 2314. cell reporter, cycloheximide protein synthesis inhibition counterscreen. actives 12% (n = 300,000); in the data active = max response mostly above about 13%, no sharp cut-off; inactive = mostly below about 14%; note: read at 38.3 µM for the half of the compounds with a filed dose
LmPK inh: blocks Leishmania mexicana pyruvate kinase activity. Q27686. purified LmPK, Kinase-Glo ATP luminescence, 1 h. Potency, µM (doses to about 57.5 µM), hits mostly inhibitors. actives 0.37% (n = 290,000); active = well fitted curve in the direction sought with a large enough effect; inconclusive = small, poorly fitted or top-dose-only effect, or another doubt; inactive = no such curve, though single readings can be large; an effect the other way counts as inactive or inconclusive
Target sequence (Q27686 whole entry, looked up): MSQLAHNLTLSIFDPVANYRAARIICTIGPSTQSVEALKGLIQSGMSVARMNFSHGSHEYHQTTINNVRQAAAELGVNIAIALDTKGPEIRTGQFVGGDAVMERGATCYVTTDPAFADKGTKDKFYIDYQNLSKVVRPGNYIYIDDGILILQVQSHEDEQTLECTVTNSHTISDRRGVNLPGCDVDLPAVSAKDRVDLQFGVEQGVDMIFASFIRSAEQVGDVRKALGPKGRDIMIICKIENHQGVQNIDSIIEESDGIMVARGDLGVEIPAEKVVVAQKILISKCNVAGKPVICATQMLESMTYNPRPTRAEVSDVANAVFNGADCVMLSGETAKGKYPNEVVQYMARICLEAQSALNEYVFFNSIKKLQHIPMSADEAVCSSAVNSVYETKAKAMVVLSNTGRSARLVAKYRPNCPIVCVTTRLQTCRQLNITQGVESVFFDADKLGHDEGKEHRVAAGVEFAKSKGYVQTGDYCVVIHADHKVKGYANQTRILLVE
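Screened at intermediate enzyme activity to detect both inhibitors and activators: LmPK at 0.1 nM, with a 0.5 nM enzyme column as activation reference. PEP 0.5 mM, ADP 0.1 mM; ATP detected by luminescence after 1 h.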
Shiga toxin inh: Shiga toxin inhibition; Vero cells, Shiga toxin protein synthesis inhibition reporter; inhibition, % at 38.7 µM; actives 9.2% (n = 290,000); AID 2315; in the data active = inhibition mostly above about 28%, no sharp cut-off; inactive = mostly below about 43%
TbPYK inhibitor: inhibitors of Trypanosoma brucei pyruvate kinase | Q57TT1 | TbPYK enzyme, Kinase-Glo Plus ATP luminescence, 45 min | Potency, µM (titrated, usually from 76.8 µM), most hits filed as inhibitors | actives 0.12% (n = 410,000) | AID 624173; active = well fitted curve in the direction sought with a large enough effect; inconclusive = small, poorly fitted or top-dose-only effect, or another doubt; inactive = no such curve, though single readings can be large; an effect the other way counts as inactive or inconclusive; note: nearly all actives have a fitted effect of over 50% in size
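Glycolytic pyruvate kinase of T. brucei was incubated with substrate, test compound and 130 uM ADP for 45 minutes at room temperature. Luminescent Kinase-Glo Plus signal was measured after 10 minutes.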
NS1 inh: blocks influenza NS1 protein function. Potency, µM (highest dose often 46.1 µM). actives 0.4% (n = 270,000). AID 2326; note: actives are rising curves; nearly all actives have a fitted effect of over 50% in size
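Read-out: OD600 growth recovery of NS1-expressing budding yeast. Cells grown overnight at 30C in -URA glucose medium, washed, resuspended and diluted 1:100 in 2% galactose assay medium, pH 6.0. Same strain lacking NS1 served as positive control.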
Hits are given with their value; - = inactive; ? = inconclusive; . = no result given. Unless noted, calls come from the whole dose curve.

SMILES	SARS PLP yeast	Cycloheximide cs	LmPK inh	Shiga toxin inh	TbPYK inhibitor	NS1 inh
CCOC(=O)c1c(C)oc2cc(Cl)c(O)c(CN(C)C)c12	-	39.3	-	68.5	-	-
COc1cccc(C(=O)Nc2cccc3cccnc23)c1OC	-	22	-	.	-	-
O=c1ccc2cc3ccoc3cc2o1	-	-	-	-	-	-
CC(C)[C@H](N)C(=O)N[C@@H](CCC(N)=O)C(=O)NCC(=O)N[C@@H](CCC(=O)O)C(=O)N[C@@H](CCC(=O)O)C(=O)N[C@@H](CO)C(=O)N[C@@H](CC(N)=O)C(=O)N[C@@H](CC(=O)O)C(=O)N[C@@H](CCCCN)C(=O)O	.	-	.	-	.	.
CC(C)Cc1ccc(/C=C/C(=O)N2CCOCC2)cc1	-	46	-	56	-	.
C/C(Cn1nnc([N+](=O)[O-])n1)=N\NC(=O)c1ccc(O)cc1	-	22.9	-	61.9	-	-
O=c1oc2c(O)cccc2cc1-c1nc2ccccc2[nH]1	-	47	?	69	-	-
CCn1cc(C(=O)N2CCN(c3ccccc3)CC2)c(=O)c2cc(S(=O)(=O)N(C)C3CCCCC3)ccc21	.	.	.	.	-	.
CCOc1ccc(CCNC(=O)c2cc(=O)[nH]c3ccc(S(=O)(=O)N4CCCCC4C)cc23)cc1OCC (configuration not stated)	.	.	.	.	-	.
O=C(Nc1ccc2c(c1)OCO2)c1c(Cl)nc2sccn12	-	25	-	103	-	-
CC(C)c1ccc(/C=C/C(=O)NC(=S)Nc2ccc(CN3CCOCC3)cc2)cc1	-	15	-	-	-	-
CSc1ccc(-c2nnn(Cc3ccc(Br)cc3)n2)cc1	-	36	-	-	-	-
CC(=O)c1ccc(OCC(=O)NCc2ccc(F)cc2)cc1	-	-	-	-	-	.
Cn1cccc1/C=N/NC(=O)c1sc2ccccc2c1Cl	-	40	-	-	-	-
Cc1ccccc1NCN1C(=O)C2CCC(C)(C1=O)C2(C)C (configuration not stated)	-	-	-	-	-	-
CCOC(=O)C1CCN(c2nc3c(S(=O)(=O)c4ccc(Br)cc4)nnn3c3ccsc23)CC1	.	.	.	.	-	.
CC(Sc1nnc(NC2CC2)s1)C(=O)Nc1ccc(N2CCOCC2)cc1 (configuration not stated)	-	.	.	.	-	.
CCOc1ccccc1-n1c(CNc2ccc(F)cc2)nnc1SCC(=O)NCc1ccco1	-	21.6	-	-	-	-
C=CCN=C1NN=C(c2ccc3c(c2)OCCO3)CS1	-	21	10µM	41	-	.
COCCNC(=O)c1ccc2c(=O)n(CCc3ccccc3)c(SCC(=O)CC(=O)OC)nc2c1	.	.	.	.	-	.
COc1ccccc1OCCNC(=O)c1ccc(C(C)(C)C)cc1	.	.	.	.	-	.
O=C(NNC(=O)C1CC=CCC1)c1ccccc1O (configuration not stated)	-	18	-	-	-	-
CCOC(=O)C1CCN(Cc2ccccc2C(F)(F)F)CC1	-	-	-	-	-	-
Cc1cnc(C(=O)Nc2ccccc2-n2cccc2)cn1	-	-	-	-	-	-
O=C(NCCc1csc(-c2cccc(F)c2)n1)c1ccccc1C(F)(F)F	.	.	.	.	-	.
SMILES	SARS PLP yeast	Cycloheximide cs	LmPK inh	Shiga toxin inh	TbPYK inhibitor	NS1 inh
O=C1CCC(C(=O)Nc2ccc(Cl)cc2)N1 (configuration not stated)	-	-	-	-	-	-
O=C(N1CCCCC1)C1(S(=O)(=O)c2ccccc2)CC=CC1	-	16.7	-	-	-	-
CCN(CCn1cccn1)C(=O)c1ccc(OC2CCN(C(=O)COC)CC2)cc1	-	21.5	-	-	-	-
COc1ccc(/C=C/C(=O)c2ccncc2)c2ccccc12	-	-	-	-	-	-
C/C(=N\NC(=O)c1ccc2c(c1)OCO2)c1cccnc1	-	36.8	-	89.7	-	-
CN(Cc1ccccc1)C(=O)[C@H](Cc1ccc2ccccc2c1)NC(=O)[C@@H]1C[C@@H](O)CN1C(=O)c1cn(C)c2ccccc12	.	-	.	-	.	.
CCOc1ccc2oc(=O)cc(CN3CCN(Cc4ccc(F)cc4)CC3)c2c1	.	.	.	.	-	.
c1ccc2ncccc2c1	-	.	.	.	-	.
S=C(NCCc1cccc(Cl)c1)NCc1ccccc1	-	25	-	-	.	-
CCOC(=O)c1c(C)[nH]c(C)c1S(=O)(=O)N(C)CC(=O)Nc1ccccc1	-	-	-	-	-	-
O=[N+]([O-])c1ccc(/C=C/c2ccc3cccc([N+](=O)[O-])c3n2)cc1	-	21.8	-	-	-	-
CCN(C(=O)c1cc2cccc(OC)c2oc1=O)c1ccccc1	-	53	-	168	-	-
N#C/C(C(=O)N1CCOCC1)=C1\Nc2ccccc2S1	-	35	-	64	-	-
S=C(NCc1ccccn1)Nc1ccc(Cl)cc1Cl	-	45	-	-	-	-
Cn1ccnc1SCC(=O)c1cccc(C(F)(F)F)c1	-	25.9	-	71.8	-	-
O=C(NCc1cccnc1)c1cccc(S(=O)(=O)N2CCCC2)c1	-	52	-	-	-	?
O=C(NCC1CC1)Nc1cccs1	-	-	-	-	-	-
Fc1ccc(NC(=S)NCCc2ccc(Cl)cc2)cc1	-	48.2	-	93.2	-	-
CC(=O)c1ccc(NC(=O)c2onc(C)c2Cl)cc1	-	39	-	96	-	-
CN1CCC(N(C)C(=O)c2ccc(Cl)c(S(=O)(=O)N3CCc4ccccc43)c2)CC1	-	.	.	.	-	.
O=C(OCc1nnc(-c2ccc(Cl)cc2)o1)C12CC3CC(CC(O)(C3)C1)C2	-	39	-	118	-	.
CO[C@H]1[C@@H](O)[C@H](N)[C@@H](O[C@H]2O[C@@H]([C@H](C)N)CC[C@H]2N)[C@H](O)[C@@H]1N(C)C(=O)CN	.	.	.	.	-	.
Nc1nnnn1/N=C/c1ccc(Br)cc1	-	-	-	-	-	-
COc1ccc(CCNC(=O)Cn2c(=O)c3cccn3c3ccc(F)cc32)c(OC)c1	.	.	.	.	-	.
Cc1ccc(NC(=O)c2cc(C)n(-c3cccc(C)c3)c2C)cc1	-	76.3	-	72.5	-	-
CC(C)CCNC(=O)c1ccc(NC(=O)C2=CSCCO2)cc1	-	23.7	-	58.6	-	-
Cc1ccc(Nc2nc3ccccc3o2)cc1F	-	38	?	-	?	-
O=C(COc1cccc(NC(=O)c2ccccc2)c1)c1ccccc1	-	-	-	-	-	-
O=C(Nc1ccccc1Br)C(Cc1ccccc1)NS(=O)(=O)c1cccc2nsnc12 (configuration not stated)	.	.	.	.	-	.
Cc1nnsc1C(=O)N1CCCC(N2CCN(c3ccc(F)cc3)CC2)C1 (configuration not stated)	0.71µM	-	-	-	-	-
